The campaign covered roughly 5,500 compounds. About 2,000 (36%) were called active. Inconclusive results (about 18%) are left out. No stated cut-off is given here; in the data, active means normalized growth mostly below about 0.91 (no sharp cut-off); inconclusive means no clear call, values can overlap the other calls; inactive means mostly above about 0.92. This is one part of the list.
Assay: chemical genetic growth profiling, strain panel (AID 1159580);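 further: tested at 20 µM; growth read once vehicle control cultures reached saturation at 30 °C; 1 = growth at the plate median or of vehicle wells; lower values mean less growth of the strain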
Conditions: growth OD

Measured: normalized growth

O=C(O)CNCP(=O)(O)O
inactive: S. cerevisiae deletion strains, locus YJR075W, strain HOC1, hits give low values 1.01 | S. cerevisiae deletion strains, locus YKL009W, strain mrt4, hits give low values 1.04 | S. cerevisiae deletion strains, locus YKL068W, hits give low values 1.01 | S. cerevisiae deletion strains, locus YKL085W, strain MDH1 (second series), hits give low values 1 | S. cerevisiae deletion strains, locus YKL085W, strain MDH1, hits give low values 1 | S. cerevisiae deletion strains, locus YKL160W, strain elf1, hits give low values 1.02 | S. cerevisiae deletion strains, locus YKL190W, strain CNB1, hits give low values 1.01 | S. cerevisiae deletion strains, locus YKR001C, strain vps1, hits give low values 1.02 | S. cerevisiae deletion strains, locus YKR026C, strain gcn3, hits give low values 1.02 | S. cerevisiae deletion strains, locus YKR091W, strain srl3, hits give low values 1.01 | S. cerevisiae deletion strains, locus YLL001W, strain dnm1, hits give low values 1.02 | S. cerevisiae deletion strains, locus YLL026W, hits give low values 1.01 | S. cerevisiae deletion strains, locus YLL041C, strain sdh2, hits give low values 1.01 | S. cerevisiae deletion strains, locus YLR027C, strain aat2, hits give low values 1.01 | S. cerevisiae deletion strains, locus YLR039C, strain RIC1, hits give low values 1.03 | S. cerevisiae deletion strains, locus YLR058C, strain SHM2, hits give low values 1.01 | S. cerevisiae deletion strains, locus YLR102C, strain apc9, hits give low values 1.01 | S. cerevisiae deletion strains, locus YLR113W, strain HOG1, hits give low values 1.02 | S. cerevisiae deletion strains, locus YLR221C, strain rsa3, hits give low values 1.01 | S. cerevisiae deletion strains, locus YLR258W, strain gsy2, hits give low values 1.02 | S. cerevisiae deletion strains, locus YLR262C, strain YPT6 (second series), hits give low values 1.03 | S. cerevisiae deletion strains, locus YLR262C, strain YPT6, hits give low values 1.03 | S. cerevisiae deletion strains, locus YLR268W, strain sec22, hits give low values 1 | S. cerevisiae deletion strains, locus YLR320W, strain mms22, hits give low values 1.03 | S. cerevisiae deletion strains, locus YLR330W, strain CHS5, hits give low values 1.01 | S. cerevisiae deletion strains, locus YLR342W, strain FKS1 (second series), hits give low values 1.03 | S. cerevisiae deletion strains, locus YLR342W, strain FKS1, hits give low values 1.03 | S. cerevisiae deletion strains, locus YLR357W, strain rsc2, hits give low values 1.03 | S. cerevisiae deletion strains, locus YLR370C, strain arc18, hits give low values 1 | S. cerevisiae deletion strains, locus YLR371W, strain rom2, hits give low values 1.01 | S. cerevisiae deletion strains, locus YLR384C, strain iki3, hits give low values 0.993 | S. cerevisiae deletion strains, locus YLR418C, strain cdc73, hits give low values 1.02 | S. cerevisiae deletion strains, locus YML016C, strain PPZ1, hits give low values 1 | S. cerevisiae deletion strains, locus YML032C, strain rad52, hits give low values 1.01 | S. cerevisiae deletion strains, locus YML120C, strain ndi1, hits give low values 1.02 | S. cerevisiae deletion strains, locus YML124C, strain tub3, hits give low values 1.01 | S. cerevisiae deletion strains, locus YMR058W, strain fet3, hits give low values 1.02 | S. cerevisiae deletion strains, locus YMR078C, strain ctf18, hits give low values 1.01 | S. cerevisiae deletion strains, locus YMR125W, strain sto1, hits give low values 1.02 | S. cerevisiae deletion strains, locus YMR129W, hits give low values 1.01 | S. cerevisiae deletion strains, locus YMR205C, strain PFK2, hits give low values 1.05 | S. cerevisiae deletion strains, locus YMR223W, strain ubp8, hits give low values 1.01 | S. cerevisiae deletion strains, locus YMR231W, strain pep5, hits give low values 1 | S. cerevisiae deletion strains, locus YMR263W, strain SAP30, hits give low values 1.01 | S. cerevisiae deletion strains, locus YMR307W, strain GAS1, hits give low values 0.975 | S. cerevisiae deletion strains, locus YNL067W, strain RPL9B, hits give low values 1.02 | S. cerevisiae deletion strains, locus YNL071W, strain lat1, hits give low values 1.02 | S. cerevisiae deletion strains, locus YNL128W, strain TEP1, hits give low values 1 | S. cerevisiae deletion strains, locus YNL153C, strain GIM3, hits give low values 1 | S. cerevisiae deletion strains, locus YNL183C, strain NPR1, hits give low values 0.917 | S. cerevisiae deletion strains, locus YNL209W, strain ssb2, hits give low values 1.03 | S. cerevisiae deletion strains, locus YNL233W, strain BNI4, hits give low values 1.02 | S. cerevisiae deletion strains, locus YNL248C, strain rpa49, hits give low values 1.01 | S. cerevisiae deletion strains, locus YNL250W, strain rad50, hits give low values 1 | S. cerevisiae deletion strains, locus YNL271C, strain bni1, hits give low values 1.01 | S. cerevisiae deletion strains, locus YNL298W, strain CLA4, hits give low values 1.02 | S. cerevisiae deletion strains, locus YNL307C, strain MCK1, hits give low values 1.02 | S. cerevisiae deletion strains, locus YNL322C, strain KRE1 (second series), hits give low values 1.02 | S. cerevisiae deletion strains, locus YNL322C, strain KRE1, hits give low values 1 | S. cerevisiae deletion strains, locus YNR049C, strain mso1, hits give low values 1.02 | S. cerevisiae deletion strains, locus YNR052C, strain pop2, hits give low values 1.01 | S. cerevisiae deletion strains, locus YOL006C, strain TOP1, hits give low values 1.05 | S. cerevisiae deletion strains, locus YOL012C, strain htz1 0.788 | S. cerevisiae deletion strains, locus YOL147C, strain pex11, hits give low values 1.01 | S. cerevisiae deletion strains, locus YOR001W, strain rrp6, hits give low values 1.01 | S. cerevisiae deletion strains, locus YOR061W, strain CKA2, hits give low values 1 | S. cerevisiae deletion strains, locus YOR069W, strain VPS5, hits give low values 1.01 | S. cerevisiae deletion strains, locus YOR070C, strain gyp1, hits give low values 1.02 | S. cerevisiae deletion strains, locus YOR080W, strain dia2, hits give low values 1.01 | S. cerevisiae deletion strains, locus YOR083W, strain WHI5, hits give low values 1.01 | S. cerevisiae deletion strains, locus YOR106W, strain vam3, hits give low values 1.02 | S. cerevisiae deletion strains, locus YOR136W, strain idh2, hits give low values 1.02 | S. cerevisiae deletion strains, locus YOR144C, strain elg1, hits give low values 1.02 | S. cerevisiae deletion strains, locus YOR184W, strain ser1, hits give low values 1.02 | S. cerevisiae deletion strains, locus YOR231W, strain MKK1, hits give low values 0.977 | S. cerevisiae deletion strains, locus YOR265W, strain rbl2, hits give low values 1.01 | S. cerevisiae deletion strains, locus YOR270C, strain vph1, hits give low values 1.03 | S. cerevisiae deletion strains, locus YOR290C, strain snf2, hits give low values 1.02 | S. cerevisiae deletion strains, locus YOR316C, strain cot1, hits give low values 1.01 | S. cerevisiae deletion strains, locus YPL051W, strain arl3, hits give low values 1.02 | S. cerevisiae deletion strains, locus YPL055C, strain LGE1, hits give low values 0.987 | S. cerevisiae deletion strains, locus YPL078C, strain atp4, hits give low values 1.02 | S. cerevisiae deletion strains, locus YPL106C, strain sse1, hits give low values 1.02 | S. cerevisiae deletion strains, locus YPL240C, strain hsp82, hits give low values 1.02 | S. cerevisiae deletion strains, locus YPL241C, strain CIN2, hits give low values 0.999 | S. cerevisiae deletion strains, locus YPL256C, strain CLN2, hits give low values 0.962 | S. cerevisiae deletion strains, locus YPR119W, strain clb2, hits give low values 1.01 | S. cerevisiae deletion strains, locus YPR141C, strain kar3, hits give low values 1.02 | S. cerevisiae deletion strains, locus YPR163C, strain tif3, hits give low values 1.01 | S. cerevisiae deletion strains, locus YPR167C, strain met16, hits give low values 1.02 | S. cerevisiae deletion strains, strain wtn01, hits give low values 1.01 | S. cerevisiae strains, strain wild type, hits give low values 0.997

From PubChem BioAssay AID1159580 (chemical genetic matrix, 2015)
